PubChem BioAssay (Tox21)
Inconclusive results are not listed. Active and inactive are the calls of the source. Unless noted, calls follow the shape of the dose curve; as a rule, active = well fitted curve in the direction sought with a large enough effect in the repeat runs; inconclusive = weak or mixed curves; inactive = no such curve, though single readings can be large; an effect the other way counts as inactive or inconclusive.

Legend:
[1] = qHTS assay to identify small molecule agonists of the vitamin D receptor (VDR) signaling pathway - cell viability counter screen (AID 743224); also: nearly all actives have a fitted effect of over 50% in size
Method in brief: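 VDR-bla cells, 4 h after plating, exposed to compounds for 16 h at 37C; viability then read in the same wells as CellTiter-Glo luminescence after 30 min at room temperature, following the bla FRET read.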

[2] = qHTS assay to identify small molecule antagonists of the vitamin D receptor (VDR) signaling pathway - cell viability counter screen (AID 743225); also: nearly all actives have a fitted effect of over 50% in size
Method in brief: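 In this counter screen, VDR-bla HEK 293T cells receive test compound plus 3 nM final calcitriol for 16 h at 37C. Room-temperature steps of 2 h with the beta-lactamase substrate, then 30 min with CellTiter-Glo, precede the luminescence read.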

[3] = qHTS assay to identify small molecule agonists of the NFkB signaling pathway - cell viability counter screen (AID 1159515; calls by dose curve; also: nearly all actives have a fitted effect of over 55% in size)
Method in brief: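 NFkB-bla ME-180 cells, 2,000/well, plated overnight at 37 C; compound added for 5 hr at 37 C. Viability read in the same wells as the bla reporter, by CellTiter-Glo luminescence after 30 min at room temperature.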

[4] = qHTS assay to identify small molecule agonists of the endoplasmic reticulum stress response signaling pathway (AID 1159516; active = well fitted activation curve with a large enough effect in the signal ratio in the repeat runs, not every such curve was filed as active; the % refers to the signal ratio)
Method in brief: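 CellSensor ESRE-bla HeLa cells, 1,500 per well, plated overnight, then exposed to compounds for 5 hr at 37 C. Beta-lactamase reporter read with LiveBLAzer B/G FRET substrate after 2 hr at room temperature, 405 nm excitation, 460 and 530 nm emission.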

[5] = qHTS assay to identify small molecule agonists of the endoplasmic reticulum stress response signaling pathway - cell viability counter screen (AID 1159517; calls by dose curve;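 also: HeLa cells carrying an ER stress response element beta-lactamase reporter; nearly all actives have a fitted effect of over 50% in size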)
Method in brief: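 Cells, HeLa ESRE-bla; density, 1,500/well; dosing, 5 hr at 37 C, 5% CO2; readout, CellTiter-Glo luminescence after 30 min RT.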

[6] = molecular target: Nuclear receptor ROR-gamma (Homo sapiens) (UniProt P51449); assay: qHTS assay to identify small molecule antagonists of the retinoid-related orphan receptor gamma (ROR-gamma) signaling pathway (AID 1159521;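 also: CHO cells with doxycycline inducible ROR-gamma driving an RORE luciferase reporter; top concentration of the series differs between compounds; nearly all actives have a fitted effect of over 50% in size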)
Method in brief: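 Screening format: cell-based luciferase reporter in CHO cells with doxycycline-inducible RORγ. Compound pre-exposure lasts 2 h, doxycycline is 1 uM final, induction runs 16 h at 37 C, and ONE-Glo luminescence is read.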

[7] = qHTS assay to identify small molecule agonists of the AP-1 signaling pathway - cell viability counter screen (AID 1159525; calls by dose curve; also: nearly all actives have a fitted effect of over 55% in size)
Method in brief: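 Luminescent ATP readout (Cell Titer Glo, 30 min RT), normalised to DMSO and tetra n-octyl ammonium bromide controls. Cells were ME-180 AP-1-bla in 0.5% dialyzed FBS Opti-MEM, with a 5 h, 37 °C compound exposure.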

[8] = qHTS assay to identify small molecule agonists of the AP-1 signaling pathway (AID 1159526; calls by dose curve)
[9] = molecular target: Retinoic acid receptor RXR-alpha (Homo sapiens) (UniProt P19793); assay: qHTS assay to identify small molecule agonists of the RXR signaling pathway (AID 1159527; calls by dose curve; also: nearly all actives have a fitted effect of over 35% in size)
Method in brief: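 Fluorescence ratio readout (460 vs 530 nm) from GeneBLAzer RXR-alpha HEK 293T cells after 16 hr compound treatment; cells seeded 5 hr beforehand in low-serum, charcoal-stripped medium.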

[10] = qHTS assay to identify small molecule agonists of the RXR signaling pathway - cell viability counter screen (AID 1159529)
Method in brief: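 Viability read-out for the RXR-alpha agonist qHTS: luminescent CellTiter-Glo signal after 30 min at RT. HEK 293T bla reporter cells, 2% charcoal-stripped FBS, 16 hr compound incubation; tetraoctyl ammonium bromide as cytotoxic control.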

[11] = qHTS assay to identify small molecule antagonists of the retinoid acid receptor (RAR) signaling pathway - cell viability counter screen (AID 1159551); also: nearly all actives have a fitted effect of over 35% in size
Method in brief: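 C3RL4 RARE-luciferase cells, 1,000/well, incubated overnight, then dosed with compound plus 1 uM retinol (final). After 6 hr at 37 C, viability read by CellTiter-Glo ATP luminescence following 30 min at room temperature.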

[12] = qHTS assay to identify small molecule antagonists of the retinoic acid receptor (RAR) signaling pathway (AID 1159552; also: nearly all actives have a fitted effect of over 50% in size)
Method in brief: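 Using a RARE-driven luciferase construct in C3RL4 cells, retinol at 1 uM final provided the agonist stimulus while compounds were co-applied. After 6 hours at 37 C, luminescence was recorded to flag inhibitors of retinol signaling.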

[13] = qHTS assay to identify small molecule agonists of the retinoic acid receptor (RAR) signaling pathway (AID 1159553); settings: C3RL4 RARE luciferase reporter, agonist, 6 h; activation: at 73.3 µM (top of the series)
Method in brief: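 C3RL4 RARE-luciferase cells were seeded at 1,000/well and grown overnight at 37 C, then exposed to compounds for 6 hr at 37 C, 5% CO2. Luciferase reagent was added and luminescence was read after 30 min at room temperature.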

[14] = qHTS assay to identify small molecule antagonists of the estrogen related receptor (ERR) signaling pathway from Tox21 library - cell viability counter screen (AID 1224834); also: nearly all actives have a fitted effect of over 30% in size
Method in brief: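 ERR reporter cells, 2,000 per well, rested 6 h, then exposed to compound in DMSO for 17.5 hours at 37 C. Viability read as fluorescence after 30 min with CellTiter-Fluor.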

[15] = molecular target: Luciferin 4-monooxygenase (Photinus pyralis) (UniProt P08659); assay: qHTS assay to identify small molecule inhibitors of firefly luciferase (AID 1224835); also: nearly all actives have a fitted effect of over 25% in size
Method in brief: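 Inhibition of purified Photinus luciferase is measured by luminescence. Substrate levels (D-luciferin, ATP) sit at their KM values. Each compound is tested in a concentration series.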

[16] = qHTS assay to identify small molecule antagonists of the constitutive androstane receptor (CAR) signaling pathway - cell viability counter screen (AID 1224837); also: nearly all actives have a fitted effect of over 45% in size
Method in brief: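 HepG2 cells stably carrying hCAR and CYP2B6-2.2kb reporter, stimulated with 50 nM CITCO and compounds at 15 concentrations for 23 h at 37 C. Viability measured by CellTiter-Fluor fluorescence.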

[17] = qHTS assay to identify small molecule antagonists of the retinoid-related orphan receptor gamma (ROR-gamma) signaling pathway - cell viability counter screen (AID 1159520); also: nearly all actives have a fitted effect of over 50% in size
Method in brief: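 Cytotoxicity was read from cellular ATP (CellTiter-Glo luminescence) after 16 hr at 37 C with 1 uM doxycycline induction. The inducer was added 2 hr after compound transfer to Tet-on ROR gamma CHO cells.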

[18] = qHTS assay to identify small molecule agonists of the constitutive androstane receptor (CAR) signaling pathway - cell viability counter screen (AID 1224836); also: nearly all actives have a fitted effect of over 45% in size
Method in brief: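 Multiplexed viability check: HepG2-CYP2B6-hCAR cells, 15-point compound dosing, 0.75 uM PK11195 final, 23 h at 37 C, CellTiter-Fluor fluorescence.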

[19] = molecular target: Nuclear receptor subfamily 1 group I member 3 (Homo sapiens) (UniProt Q14994); assay: qHTS assay to identify small molecule antagonists of the constitutive androstane receptor (CAR) signaling pathway (AID 1224838); also: nearly all actives have a fitted effect of over 40% in size
Method in brief: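 HepG2 cells stably carrying hCAR and a CYP2B6-2.2kb luciferase reporter, seeded 4 hrs before compound (15 concentrations). Stimulated with 50 nM CITCO for 24 hr at 37 C. ONE-Glo luminescence read after 30 min at room temperature.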

Measured: Potency

Sequence of Retinoic acid receptor RXR-alpha (Homo sapiens) (P19793 whole entry, looked up): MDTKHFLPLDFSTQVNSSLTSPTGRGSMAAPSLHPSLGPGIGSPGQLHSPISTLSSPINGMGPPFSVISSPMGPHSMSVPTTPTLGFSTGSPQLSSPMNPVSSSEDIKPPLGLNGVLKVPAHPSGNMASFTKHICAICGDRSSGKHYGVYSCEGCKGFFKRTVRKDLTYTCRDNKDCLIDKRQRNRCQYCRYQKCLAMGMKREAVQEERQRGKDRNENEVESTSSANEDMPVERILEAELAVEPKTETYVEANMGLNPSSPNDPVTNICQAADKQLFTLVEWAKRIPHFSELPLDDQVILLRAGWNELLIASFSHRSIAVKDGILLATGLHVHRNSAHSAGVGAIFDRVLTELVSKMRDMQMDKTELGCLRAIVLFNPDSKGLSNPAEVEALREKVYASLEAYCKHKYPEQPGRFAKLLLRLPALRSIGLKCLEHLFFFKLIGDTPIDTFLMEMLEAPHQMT
Sequence of Luciferin 4-monooxygenase (Photinus pyralis) (P08659 whole entry, looked up): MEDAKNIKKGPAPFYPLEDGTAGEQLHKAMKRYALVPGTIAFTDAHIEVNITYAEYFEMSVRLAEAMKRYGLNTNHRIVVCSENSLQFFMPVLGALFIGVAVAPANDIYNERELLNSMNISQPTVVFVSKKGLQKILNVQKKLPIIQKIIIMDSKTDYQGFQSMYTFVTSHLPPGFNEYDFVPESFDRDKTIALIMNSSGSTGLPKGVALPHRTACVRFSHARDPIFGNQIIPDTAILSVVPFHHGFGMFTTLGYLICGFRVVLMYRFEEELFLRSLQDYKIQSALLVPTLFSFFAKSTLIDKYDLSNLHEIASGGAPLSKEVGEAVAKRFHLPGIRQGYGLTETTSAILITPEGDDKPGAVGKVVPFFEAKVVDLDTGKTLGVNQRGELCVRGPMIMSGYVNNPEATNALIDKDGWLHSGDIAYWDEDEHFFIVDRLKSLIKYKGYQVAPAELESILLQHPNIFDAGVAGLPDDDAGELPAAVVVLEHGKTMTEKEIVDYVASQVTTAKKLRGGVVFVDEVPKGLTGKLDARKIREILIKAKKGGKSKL
Sequence of Nuclear receptor subfamily 1 group I member 3 (Homo sapiens) (Q14994 whole entry, looked up): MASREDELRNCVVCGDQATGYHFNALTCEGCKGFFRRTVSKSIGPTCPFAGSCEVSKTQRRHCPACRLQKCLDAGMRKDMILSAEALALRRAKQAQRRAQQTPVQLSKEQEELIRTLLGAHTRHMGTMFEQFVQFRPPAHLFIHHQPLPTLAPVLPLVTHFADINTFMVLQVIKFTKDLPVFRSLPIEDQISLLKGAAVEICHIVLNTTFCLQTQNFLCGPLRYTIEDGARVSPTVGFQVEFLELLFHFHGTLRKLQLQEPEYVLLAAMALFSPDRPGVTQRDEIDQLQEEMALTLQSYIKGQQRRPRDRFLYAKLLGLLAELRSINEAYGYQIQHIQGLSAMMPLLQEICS

SCCSCCS
not listed: [17] | [18] | [19]
inactive: all other assays above

CCOC(=O)CCc1ccccc1
not listed: [5] | [19]
inactive: all other assays above

CC(=O)Nc1ncc([N+](=O)[O-])s1
not listed: [19]
inactive: all other assays above

C[CH2][Ge]([Cl])([CH2]C)[CH2]C
not listed: [19]
inactive: all other assays above

C=CCOC(=O)c1ccc(C(=O)OCC=C)c(C(=O)OCC=C)c1
not listed: [15]
inactive: all other assays above

O=S(=O)(O)SSS(=O)(=O)O
not listed: [15] | [18]
inactive: all other assays above

CCC(=O)c1ccc(O)cc1
not listed: [5]
inactive: all other assays above

CC(C)(C)NCCO
not listed: [1] | [6] | [19]
inactive: all other assays above

CC(C)(CO)[C@@H](O)C(=O)NCCCO
not listed: [19]
inactive: all other assays above

CNC(=O)C(c1ccccc1)c1ccccc1
not listed: [16] | [19]
inactive: all other assays above

C1=C\CC/C=C\CC/1
not listed: [6] | [14]
inactive: all other assays above
